Screen size: about 53,000 sequences; about 3,700 (7%) were called active. The full list was thinned out, with actives kept by preference. Unmarked numbers belong to inactive results.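 The calls were made as follows: active = gene knockdowns whose robust z-score for IL-1 alpha signal is at least 2 or at most -2, so actives lie on both sides; inactive = the rest.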

The test is described as follows: Components of the Cytosolic LPS Sensing Pathway: Gene Identification via Genome-wide siRNA Screen.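 Also: robust z of the log signal after scaling to non-targeting control siRNA wells of the plate.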 The settings on record: RAW264.7 macrophages, IL-1a HTRF, actives lie on both sides, screened at 100 nM (by protocol), cells primed 5 h with Pam3CSK4 first. In short, it runs like this:
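Supernatant IL-1a by HTRF from RAW264.7 cells primed with Pam3CSK4 (5 hours) and transfected with LipidA (24 hour) after 48h siRNA knockdown at 100 nM; cell viability checked with CellTiter-Glo.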
Consider CCCAAAAGUUUUUACAGCUTT against Ttpa, for which the z-score is 0.0745.

In the case of GGUGCUGAUUGACCUAACATT against Wdtc1, the z-score is -2.24 (active).

GGCAGCCCUCAAGUUAAUCTT against Zfp612: the z-score was -0.552. As for GCUGCUGGAUGCAACCAAATT against Slc16a3, the z-score was -0.379.

For the sequence CCUUAAUUGGGUUGAAUUCTT against Olfr878, the z-score was 2.44 (active).

With GGUUUCAAUAAUCCAGGAATT against Naa16, the z-score was 0.352. GGUGAUAAAGCUAUGUAUUTT against Ccn2: the z-score was 0.147. The figure for GCUAAAAGGCUACGGGAGUTT against Bhlhe23 is -0.266; for CGAGCAUGCAUUCAAAGGATT against Lrrc3b it is 1.33; for GGAGAUAGGAUUGCUUGCATT against Mthfd1l it is -2.3 (active).

Take GGACAGCAAGACCAACCUATT against Elavl2: the z-score is -1.87. Turning to GGACAUGUCGGAUGGCUUCTT against P4ha1, the z-score was 0.212. Regarding GCCCUUUCAUCAAUAAUGUTT against Slc12a7, the z-score was -0.113.

For the sequence GCCAAAACUCUGUUAGAUATT against Anapc7, the z-score was -0.931. With GCUUCGUGGCUUUUUAUGATT against Dlgap3, the z-score was -0.788. Take GCCAAGGUGCAGAUAAGGUTT against Rhox7a: the z-score is 2.6 (active). The figure for GCUUCGACAAAAGAAGAUGTT against Ccdc174 is -0.373.

As for GGUUCUUGGGCACCAUUAUTT against Olfr786, the z-score is 0.742.

Turning to GGGCCAACCCAGAAAAACATT against Plekha7, the z-score was -0.515.

Take CGGAAAAAUGGAAGUAUAGTT against Mrtfb: the z-score was -0.687.

For GGUUCCUACGAGUUCACUGTT against B130024G19Rik, the z-score was -2.76 (active). Regarding CCUACGACCUGAAGAUAGCTT against Dscc1, the z-score is -0.124. The figure for GGGAGCCAAAGUGAGAUUUTT against Azin2 is 0.736. For CCUUAGCUGUCCUUGUGGUTT against Defb28 the value was -1.36; for GCUCCAAAUUAAAUUUUGCTT against Irf9, 0.768. For GGAGCUUCAUCUUUCAAGATT against Uqcrc2, the z-score was -0.0657.

Turning to CCUCGUCGAGUGGAAAAUUTT against Pxylp1, the z-score is -0.574.

As for CCAAAGAUACCAUAGGAUUTT against Zc3h12a, the z-score was 1.05. For the sequence GGCAGACAGUCUAACAGAUTT against Krt6a, the z-score is 0.283.

As to GGAUCAACAUGGUCUCCUCTT against Stambpl1, the z-score is -1.63.

Source of the values: PubChem BioAssay AID1508600 (Functional Genomics Laboratory (NCATS/FGL), 2020).
